Holding throughout (type): functional
The target of experiment [1] is Solute carrier family 2, facilitated glucose transporter member 1 (Homo sapiens) (UniProt P11166). Briefly: ST_JUDE_LEISH: Cytotoxicity at 2uM final concentration against transgenic Leishmania Mexicana promastigotes LmGLUT1 that are glucose transport deficient and complemented with the human glucose transporter GLUT1. Activity is measured by DNA content using SYBR green in vitro.

Experiment [2] deals with Hexose transporter 1 (Plasmodium falciparum) (UniProt O97467). Nature of the experiment: ST_JUDE_LEISH: Cytotoxicity at 2uM final concentration against transgenic Leishmania Mexicana promastigotes LmPfHT that are glucose transport deficient and complemented with the Plasmodium falciparum hexose transporter. Activity is measured by DNA content using SYBR green in vitro.
Experiment [3] deals with Glucose transporter (Leishmania mexicana) (UniProt O61059). Briefly: ST_JUDE_LEISH: Cytotoxicity at 2uM final concentration against transgenic Leishmania Mexicana promastigotes LmGT2 that are glucose transport deficient and complemented with the L. Mexicana glucose transporter 2. Activity is measured by DNA content using SYBR green in vitro.

SMILES strings stand for the structures.

Inhibition data for 33 molecules are collected here from ChEMBL document CHEMBL3433997, “St. Jude Leishmania screening dataset” (2016).

Chain of Solute carrier family 2, facilitated glucose transporter member 1 (Homo sapiens) (P11166 whole entry): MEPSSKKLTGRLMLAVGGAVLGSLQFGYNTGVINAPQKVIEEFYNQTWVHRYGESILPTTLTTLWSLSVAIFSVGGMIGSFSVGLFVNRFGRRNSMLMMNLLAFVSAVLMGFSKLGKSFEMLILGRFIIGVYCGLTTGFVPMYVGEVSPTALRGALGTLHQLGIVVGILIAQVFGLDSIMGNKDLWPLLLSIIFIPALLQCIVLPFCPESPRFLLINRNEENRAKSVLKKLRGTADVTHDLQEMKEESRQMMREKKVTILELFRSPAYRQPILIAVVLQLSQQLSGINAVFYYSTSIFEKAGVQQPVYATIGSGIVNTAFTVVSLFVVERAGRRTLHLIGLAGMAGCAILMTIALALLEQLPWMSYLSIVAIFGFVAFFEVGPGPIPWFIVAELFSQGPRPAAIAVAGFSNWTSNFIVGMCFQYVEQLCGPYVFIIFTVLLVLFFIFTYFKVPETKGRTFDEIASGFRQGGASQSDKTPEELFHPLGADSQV

With `CN(C(=O)c1ccc(Br)cc1)c1ccccc1[N+](=O)[O-]`, the values for the inhibition in experiment [1], in experiment [2] and in experiment [3] were -1.57%, -1.07% and -2.57%, respectively.
For `Cc1cccc2nc(-c3cccc(-c4cccc(NC(=O)c5cccnc5)c4)c3)[nH]c12`, in that order: 2.26%, -0.15% and -3.86%.
For `CC(C)N(Cc1cnc2nc(N)nc(N)c2n1)c1ccc(Cl)c(Cl)c1` the same measures were 1.77%, 1.12% and 1.16%.
For `COc1cc(NC(=O)/C=C/c2ccccc2Cl)cc(OCCN2CCC(O)(c3ccccc3)CC2)c1` the same measures were 6.07%, 3.45% and 4.61%.
Take `O=C(Nc1cccc(F)c1)N[C@H]1CCN(CCCCCNC(=O)C2CC2c2ccc(Cl)c(Cl)c2)C1` (some centres undefined): the inhibition in experiment [1] was determined as 4.75%; in experiment [2] it was 3.61%; in experiment [3], 0.83%.
For `C=C(C)C1CC=C(CN2CCCC(n3ccc4cc(NC(=O)c5ccco5)ccc43)CC2)CC1` (centres undefined) the same measures were -1.77%, 3.75% and -2.38%.
Take `CCN(CCCN1CCCCC1)c1cc(C)nc(Nc2ccc(C)cc2)n1`: the inhibition in experiment [1] worked out at 0%; in experiment [2], 1.61%; in experiment [3] it was 0.31%.
For `O=C(NCC1CCN(CC2CCCCC2)C1)c1cc(-c2cccc(Cl)c2)cs1` (centres undefined) the same measures were 2.86%, 1.57% and 1.14%.
`Cc1noc(C)c1-c1cccc(CNCc2cccc(-c3ccc(-c4nc5cc(C(F)(F)F)ccc5[nH]4)s3)c2)c1`: the inhibition in experiment [1] was determined as 0.65%; in experiment [2] it was 7.93%; in experiment [3], 5.87%.
For `O=C(/C=C/c1ccc(Cl)c(Cl)c1)NCCCCCN1CCC(CCNC(=O)/C=C/c2ccccc2F)CC1`, the inhibition was 2.07% in experiment [1], -1.13% in experiment [2] and 2.95% in experiment [3].
For `O=C(Nc1cccc(CN2CCCN(Cc3ncc[nH]3)CC2)c1)c1ccc(Cl)c(Cl)c1`, in that order: 2.9%, 3.94% and 5.79%.
For `O=C(N[C@H]1CCN(Cc2ccc(OCCN3CCCC3)c3ccccc23)C1)c1ccc(Cl)c(Cl)c1`, in that order: 1.59%, 2.72% and -2.78%.
For `CCCCCNc1nc(Nc2ccccc2C)nc2ccccc12`, in that order: 29.1%, 22.7% and 11%.
As for `Cc1cccc(-c2ccc(CNC3CCN(CC4Cn5c(=O)ccc6ccc(F)c4c65)CC3)cn2)c1` (centres undefined), the figures for the inhibition in experiment [1], in experiment [2] and in experiment [3] were 6.75%, 7.42% and 1.89%, respectively.
`O=C1C(c2ccccc2)=C(Nc2ccc(Cl)cc2)c2ccccc21`: the inhibition in experiment [1] stood at 1.6%; in experiment [2], 1.45%; in experiment [3], 2.61%.
Turning to `CCOC(=O)c1[nH]c2cc(Cl)cc(Cl)c2c1/C=C/C(=O)Nc1ccc(-c2cnc(NC(C)=O)[nH]2)cc1`, the inhibition is -1.61% in experiment [1], -2.31% in experiment [2] and -1.73% in experiment [3].
For `Cc1ccc(C)c(S(=O)(=O)NCC2CCN(Cc3ccc(O)cc3)CC2)c1`, in that order: 41.3%, 7.78% and -2.61%.
`CCCCCOc1ccc(C(O)C(CCC(CN2CCCCCC2)C(O)c2ccc(OCCCCC)cc2)CN2CCCCCC2)cc1` (centres undefined): the inhibition in experiment [1] came out at 3.22%; in experiment [2], 2.73%; in experiment [3], 1.43%.
For `Cc1cc(OCCCN2CCC(NS(=O)(=O)c3ccc(Cl)c(Cl)c3)C2)c2ccccc2n1` (centres undefined), in that order: 3.81%, 4.67% and 3.91%.
For `N=C(N)Nc1nc(-c2cccc(NC(=O)NCc3ccc(OC(F)(F)F)cc3)c2)cs1` the same measures were 1.51%, 0.95% and 0.07%.
As for `CC(=O)c1ccc(-c2cccc3c(CC(=O)Nc4ccc5nccc(N6CCN(C)CC6)c5c4)cccc23)cc1`, the inhibition is 0.38% in experiment [1], 1.03% in experiment [2] and -1.81% in experiment [3].
For `CC(C)n1nc(C(=O)N2CCN(c3ccccc3)CC2)c2ccccc2c1=O` the same measures were 1.27%, -0.42% and -0.69%.
For `CN1CCN(c2ccnc3ccc(NC(=O)Nc4cccc5c(Br)cccc45)cc23)CC1` the same measures were 0.91%, 3.33% and 2.86%.
For `CC(C)C(=O)Nc1c(F)cc(F)cc1CCc1ccc(O)cc1` the same measures were 7.29%, 8.12% and 5.01%.
As for `CC(=O)Nc1ncc(C(=O)Nc2ccc(-c3cccc(-c4nc5cc(F)ccc5[nH]4)c3)cc2)s1`, the inhibition in experiment [1] amounted to 6.62%; in experiment [2] it was 7%; in experiment [3], 6.95%.
For `FC(F)(F)c1ccc2[nH]c(-c3ccc(-c4ccc(CN5CCN(c6cnccn6)CC5)cc4)s3)nc2c1` the same measures were 2.24%, 1.86% and -2.19%.
For `Cc1ccc(OC2CCN(CCCCC3(C)C(=O)Nc4ccccc43)CC2)cc1` (centres undefined), in that order: 4.24%, 15.1% and 9.07%.
For `CCOc1ccc2c(=NN=Cc3ccccn3)cc(C)[nH]c2c1` the same measures were 9.68%, 7.32% and 6.78%.
Consider `Fc1c(CNCC2CCN(CC3CCCCC3)CC2)cccc1C(F)(F)F`, for which the figures for the inhibition in experiment [1], in experiment [2] and in experiment [3] were 4.53%, 3.93% and 5%, respectively.
For `CC(=NNC(=N)N)C(=O)Nc1ccc(Cl)c(Cl)c1`, in that order: 1.75%, 1.53% and 2.25%.
For `O=C(O)c1ccc2c(c1)N(C(=O)CNCc1ccc(F)cc1)CC(=O)N2CCCc1ccccc1` the same measures were -4.22%, -1.82% and -2.25%.
For `CCOC(=O)c1c(C)noc1Nc1ccc(OC)cc1` the same measures were 1.87%, 2.32% and 2.21%.
On to `O=C(O[C@@H]1CN[C@H](C#Cc2cc3c(Nc4ccc5c(cnn5Cc5ccccc5)c4)ncnc3s2)C1)N1CCCC1`, for which the results for the inhibition in experiment [1], in experiment [2] and in experiment [3] were -0.49%, 0.25% and -0.78%, respectively.

The inhibition is the change of the read-out against control, counted positive when it falls.
